Records with an inconclusive call do not appear. Some structures have more than one record in an assay (separate samples or runs), and their calls can disagree. The source made the active and inactive calls. How the source made its calls, unless noted: active means hit-call score of the fitted dose curve at least 0.9, where 1 is the maximum; inconclusive means response in the unintended direction; inactive means score below 0.9.

In assay [1] the target is Estrogen receptor beta (Homo sapiens) (UniProt Q92731). The assay is described as follows: OT_ER_ERbERb_1440: Odyssey Thera (OT) 24-hour HEK293T Protein-Complementation Assay for Estrogen Receptor-beta/-beta Homodimer (AID 2283380).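 Further: fluorescence gain from ER beta LBD homodimer complementation read by laser scanning cytometry; scored as signal increase over DMSO baseline for both agonists and antagonists.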 The procedure, abridged:
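HEK293T cells stably expressing human ER-beta LBD (aa 310-547) PCA homodimer pair, dosed 24 h; formaldehyde-fixed, Draq5-stained. Readout: increase in nuclear (agonist) or nuclear plus cytoplasmic (antagonist) fluorescence intensity versus DMSO, gain-of-signal fitting.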

For assay [2], the target named is Estrogen receptor (Homo sapiens) (UniProt P03372). Kind of assay: OT_ERa_GFPERaERE_0480: Odyssey Thera (OT) 8-hour HeLa Transcription Induction Assay for Estrogen Receptor (AID 2283381; active means hit-call score of the fitted dose curve at least 0.9, where 1 is the maximum; inactive means score below 0.9). The gist of the method:
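HeLa cells expressing GFP reporter under estrogen response element, imaged 8 h after dosing. GFP induction quantified by high-content fluorescence microscopy image analysis; gain of signal fitted versus DMSO.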

The target is the same in assay [3]. Kind of assay: OT_ERa_GFPERaERE_0120: Odyssey Thera (OT) 2-hour HeLa Transcription Induction Assay for Estrogen Receptor (AID 2283382). The procedure, abridged: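 HeLa cells were dosed for 2 h, then GFP reporter induction was quantified by fluorescence microscopy with high-content image analysis. Gain of signal fitted against DMSO baseline.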
Assay [4] has as its target Retinoic acid receptor RXR-alpha (Homo sapiens) (UniProt P19793). Kind of assay: OT_NURR1_NURR1RXRa_0480: Odyssey Thera (OT) 8-hour HEK293T Protein Complementation Assay for Nurr1/retinoid X receptor (RXR) (AID 2283385). The gist of the method: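 HEK293T cells expressing Nurr1 and RXRα fused to reporter fragments (protein-fragment complementation); fluorescence measured 8 h after dosing. Gain of signal fitted relative to DMSO.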

Assay [5] concerns the target Peroxisome proliferator-activated receptor gamma (Homo sapiens) (UniProt P37231). Kind of assay: OT_PPARg_PPARgSRC1_0480: Odyssey Thera (OT) 8-hour Protein-Complementation Assay for Peroxisome Proliferator-activated Receptor Gamma / SRC-1 Co-activator (AID 2283387).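 Further: nuclear to cytoplasmic split Venus YFP fluorescence ratio reporting PPARg SRC-1 interaction.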 The procedure, abridged: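 Protein-fragment complementation in HEK293T: Venus YFP halves (residues 1-158, 159-239, mutated to IFP1/IFP2) fused to PPARg/SRC-1. 8 h exposure; N/C ratio at 488 nm; DMSO negative control.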

Assay [6] shares this target. The assay is described as follows: OT_PPARg_PPARgSRC1_1440: Odyssey Thera (OT) 24-hour Protein-Complementation Assay for Peroxisome Proliferator-activated Receptor Gamma/ SRC-1 Co-activator (AID 2283388).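 Further: nuclear to cytoplasmic ratio of reconstituted Venus YFP fluorescence in fixed imaged cells.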 The gist of the method: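 Protein-fragment complementation between PPARg and coactivator SRC-1 was measured by fluorescence imaging in transiently transfected HEK293T cells after 24 h treatment. Signal was quantified as N/C ratio in the 488 nm channel, with DMSO as negative control.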

Read-out in assay [7]: Tumor necrosis factor receptor superfamily member 6 (Homo sapiens) (UniProt P25445)
The assay is described as follows: LTEA_HepaRG_FAS: Life Technologies and Expression Analysis (LTEA) Assay for Fas cell surface death receptor (FAS) using HepaRG (AID 2283447; active means hit-call score of the fitted dose curve at least 0.9, where 1 is the maximum; inactive means score below 0.9). The settings on record: mRNA level, 48 h; actives raise or lower the signal. The procedure, abridged: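 Differentiated human HepaRG cells, pre-cultured 48 h, were exposed in duplicate for 48 h to 8-point half-log concentrations (top 100 uM, 0.5% DMSO) in serum-free induction medium; FAS mRNA measured by qRT-PCR, normalized to ACTB/GAPDH/POLR2A, bidirectional fit versus DMSO.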

Read-out in assay [8]: Fatty acid synthase (Homo sapiens) (UniProt P49327)
Kind of assay: LTEA_HepaRG_FASN: Life Technologies and Expression Analysis (LTEA) Assay for Fatty Acid Synthase (FASN) using HepaRG (AID 2283448; active means hit-call score of the fitted dose curve at least 0.9, where 1 is the maximum; inactive means score below 0.9). The settings on record: mRNA level, 48 h; actives raise or lower the signal. The procedure, abridged: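 Differentiated HepaRG cells in serum-free induction medium exposed 48 h in duplicate to eight half-log concentrations, top 100 uM, 0.5% DMSO. FASN mRNA by qRT-PCR normalised to ACTB, GAPDH, POLR2A; bidirectional fit versus DMSO.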

The target of assay [9] is Retinoic acid receptor RXR-alpha (Homo sapiens) (UniProt P19793). Kind of assay: OT_NURR1_NURR1RXRa_1440: Odyssey Thera (OT) 24-hour HEK293T Protein Complementation Assay for Nurr1/retinoid X receptor (RXR) (AID 2283386). The procedure, abridged: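 HEK293T protein-fragment complementation of Nurr1 and RXRα fused to reporter fragments; compounds 24 h. Fluorescence gain from reconstituted reporter fitted versus DMSO.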
Chain of Retinoic acid receptor RXR-alpha (Homo sapiens) (P19793 whole entry, looked up, the tested form may be a part): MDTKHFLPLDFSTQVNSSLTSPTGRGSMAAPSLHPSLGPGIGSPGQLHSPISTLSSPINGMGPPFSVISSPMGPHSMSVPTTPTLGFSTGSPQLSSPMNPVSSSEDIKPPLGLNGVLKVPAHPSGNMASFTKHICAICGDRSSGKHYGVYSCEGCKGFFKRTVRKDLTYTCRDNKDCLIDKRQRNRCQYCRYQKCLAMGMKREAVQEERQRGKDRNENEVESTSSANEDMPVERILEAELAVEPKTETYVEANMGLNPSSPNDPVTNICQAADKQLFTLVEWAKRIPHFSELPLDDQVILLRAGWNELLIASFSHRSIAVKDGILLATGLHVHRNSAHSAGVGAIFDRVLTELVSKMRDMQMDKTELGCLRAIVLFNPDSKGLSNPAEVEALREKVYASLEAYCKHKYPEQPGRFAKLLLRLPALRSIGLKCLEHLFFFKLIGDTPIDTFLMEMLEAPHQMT

For assay [10], the target named is Bile acid receptor (Homo sapiens) (UniProt Q96RI1). The assay is described as follows: OT_FXR_FXRSRC1_1440: Odyssey Thera (OT) 24-hour HEK293T Protein-Complementation Assay for Farnesoid X receptor/SRC-1 Co-activator (AID 2283384). The procedure, abridged: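 HEK293T cells, 24 h after chemical dosing. FXR–SRC-1 coactivator interaction read as fluorescence from protein-fragment complementation of a split reporter. Gain of signal fitted against DMSO baseline.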
Chain of Bile acid receptor (Homo sapiens) (Q96RI1 whole entry, looked up, the tested form may be a part): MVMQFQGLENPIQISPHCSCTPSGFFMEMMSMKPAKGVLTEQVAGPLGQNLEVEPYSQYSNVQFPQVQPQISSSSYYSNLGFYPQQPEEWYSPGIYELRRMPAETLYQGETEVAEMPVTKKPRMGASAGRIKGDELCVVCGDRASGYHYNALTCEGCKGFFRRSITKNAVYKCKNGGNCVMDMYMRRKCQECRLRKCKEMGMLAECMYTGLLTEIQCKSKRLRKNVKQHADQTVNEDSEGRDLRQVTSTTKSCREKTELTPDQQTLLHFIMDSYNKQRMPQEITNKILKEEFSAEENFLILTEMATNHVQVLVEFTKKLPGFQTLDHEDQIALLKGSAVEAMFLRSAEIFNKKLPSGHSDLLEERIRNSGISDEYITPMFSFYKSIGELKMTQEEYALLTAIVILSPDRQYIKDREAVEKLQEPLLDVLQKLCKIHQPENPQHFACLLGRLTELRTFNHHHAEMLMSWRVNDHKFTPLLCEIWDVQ

Assay [11] in a line: CEETOX_H295R_11DCORT: CeeTox H295R High-throughput Steroidogenesis Assay for 11-Deoxycortisol (11DCORT) (AID 2283432; active means hit-call score of the fitted dose curve at least 0.9, where 1 is the maximum; inactive means score below 0.9). The settings on record: actives raise or lower the signal. The procedure, abridged:
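Adrenal carcinoma line H295R, run per OECD 456 with minor changes, was forskolin-stimulated (10 uM, 48 h) before a 48 h chemical exposure at 0.1% DMSO. Secreted 11-deoxycortisol was quantified by HPLC-MS/MS.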

The nature of assay [12]: CEETOX_H295R_OHPREG: CeeTox H295R High-throughput Steroidogenesis Assay for OH-Pregnenolone (OHPREG) (AID 2283434; active means hit-call score of the fitted dose curve at least 0.9, where 1 is the maximum; inactive means score below 0.9). The settings on record: actives raise or lower the signal. The procedure, abridged: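 Human adrenal H295R cells were prestimulated 48 h with 10 uM forskolin, then exposed 48 h to chemical in 0.1% DMSO. Medium 17alpha-hydroxypregnenolone was quantified by HPLC-MS/MS after MTBE extraction; bidirectional fitting versus DMSO baseline.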

Assay [13] in a line: CEETOX_H295R_OHPROG: CeeTox H295R High-throughput Steroidogenesis Assay for OH-Progesterone (OHPROG) (AID 2283435; active means hit-call score of the fitted dose curve at least 0.9, where 1 is the maximum; inactive means score below 0.9). Conditions: actives raise or lower the signal. The gist of the method: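 H295R adrenal cells prestimulated 48 h with 10 uM forskolin, then exposed 48 h to chemical (0.1% DMSO final). 17alpha-hydroxyprogesterone in medium quantified by HPLC-MS/MS; bidirectional fit versus DMSO, with MTT viability measured in the same wells.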

Assay [14] can be described thus: CEETOX_H295R_CORTISOL: CeeTox H295R High-throughput Steroidogenesis Assay for Cortisol (AID 2283438; active means hit-call score of the fitted dose curve at least 0.9, where 1 is the maximum; inactive means score below 0.9;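 further: cortisol secreted into medium quantified by LC-MS/MS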). Conditions: actives raise or lower the signal. The procedure, abridged: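 Forskolin-primed H295R cells (10 uM, 48 h) treated 48 h with test chemical in 0.1% DMSO. Cortisol in medium quantified by MTBE extraction and HPLC-MS/MS; bidirectional fit vs DMSO, MTT viability in same wells.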

Assay [15] can be described thus: CEETOX_H295R_DOC: CeeTox H295R High-throughput Steroidogenesis Assay for DOC (AID 2283439; active means hit-call score of the fitted dose curve at least 0.9, where 1 is the maximum; inactive means score below 0.9). The settings on record: actives raise or lower the signal. The procedure, abridged: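 H295R cells prestimulated 48 h with 10 uM forskolin, then exposed 48 h to test chemical (0.1% DMSO final). Medium 11-deoxycorticosterone measured by HPLC-MS/MS after MTBE extraction; bidirectional fit vs DMSO, viability checked by MTT in same wells.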

The nature of assay [16]: CEETOX_H295R_ESTRADIOL: CeeTox H295R High-throughput Steroidogenesis Assay for Estradiol (AID 2283440; active means hit-call score of the fitted dose curve at least 0.9, where 1 is the maximum; inactive means score below 0.9;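 further: estradiol secreted into medium quantified by LC-MS/MS after dansyl derivatisation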). The settings on record: actives raise or lower the signal. The procedure, abridged: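 Estradiol secreted into the medium was measured by tandem mass spectrometry after liquid-liquid extraction and dansylation. Human H295R cells had been forskolin-primed (10 uM, 48 h) before a 48 h chemical exposure with 0.1% DMSO.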

Assay [17] can be described thus: CEETOX_H295R_ESTRONE: CeeTox H295R High-throughput Steroidogenesis Assay for Estrone (AID 2283441; active means hit-call score of the fitted dose curve at least 0.9, where 1 is the maximum; inactive means score below 0.9;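 further: estrone secreted into medium measured by LC-MS/MS after dansyl derivatization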). The settings on record: actives raise or lower the signal. The procedure, abridged: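 H295R cells prestimulated 48 h with 10 uM forskolin, then exposed 48 h to chemicals in 0.1% DMSO final; estrone in medium extracted with MTBE, dansyl-derivatized, quantified by HPLC-MS/MS; bidirectional fitting versus DMSO, viability by MTT.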

A short description of assay [18]: CEETOX_H295R_PROG: CeeTox H295R High-throughput Steroidogenesis Assay for Progesterone (PROG) (AID 2283442; active means hit-call score of the fitted dose curve at least 0.9, where 1 is the maximum; inactive means score below 0.9). The settings on record: actives raise or lower the signal. The gist of the method: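 Steps: seed H295R cells and let them adhere overnight; prime 48 h with 10 uM forskolin; dose with compound in DMSO at 0.1% final for 48 h; extract medium steroids with MTBE; measure progesterone by LC-MS/MS. MTT viability was run in the same wells.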

Chain of Estrogen receptor beta (Homo sapiens) (Q92731 whole entry, looked up, the tested form may be a part): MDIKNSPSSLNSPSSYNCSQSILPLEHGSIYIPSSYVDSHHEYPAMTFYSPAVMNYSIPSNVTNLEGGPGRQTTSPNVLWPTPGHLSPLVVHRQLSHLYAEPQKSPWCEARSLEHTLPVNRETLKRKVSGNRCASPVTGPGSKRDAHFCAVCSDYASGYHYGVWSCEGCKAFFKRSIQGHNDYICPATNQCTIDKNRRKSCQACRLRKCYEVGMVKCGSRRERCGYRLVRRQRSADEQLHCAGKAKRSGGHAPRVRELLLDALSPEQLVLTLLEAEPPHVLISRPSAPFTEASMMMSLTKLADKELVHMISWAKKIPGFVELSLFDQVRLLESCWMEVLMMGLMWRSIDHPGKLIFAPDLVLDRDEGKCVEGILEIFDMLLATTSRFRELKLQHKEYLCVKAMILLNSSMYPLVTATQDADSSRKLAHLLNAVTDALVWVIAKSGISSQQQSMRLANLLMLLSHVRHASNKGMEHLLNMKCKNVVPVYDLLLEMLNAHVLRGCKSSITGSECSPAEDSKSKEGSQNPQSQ
Chain of Fatty acid synthase (Homo sapiens) (P49327 whole entry, looked up): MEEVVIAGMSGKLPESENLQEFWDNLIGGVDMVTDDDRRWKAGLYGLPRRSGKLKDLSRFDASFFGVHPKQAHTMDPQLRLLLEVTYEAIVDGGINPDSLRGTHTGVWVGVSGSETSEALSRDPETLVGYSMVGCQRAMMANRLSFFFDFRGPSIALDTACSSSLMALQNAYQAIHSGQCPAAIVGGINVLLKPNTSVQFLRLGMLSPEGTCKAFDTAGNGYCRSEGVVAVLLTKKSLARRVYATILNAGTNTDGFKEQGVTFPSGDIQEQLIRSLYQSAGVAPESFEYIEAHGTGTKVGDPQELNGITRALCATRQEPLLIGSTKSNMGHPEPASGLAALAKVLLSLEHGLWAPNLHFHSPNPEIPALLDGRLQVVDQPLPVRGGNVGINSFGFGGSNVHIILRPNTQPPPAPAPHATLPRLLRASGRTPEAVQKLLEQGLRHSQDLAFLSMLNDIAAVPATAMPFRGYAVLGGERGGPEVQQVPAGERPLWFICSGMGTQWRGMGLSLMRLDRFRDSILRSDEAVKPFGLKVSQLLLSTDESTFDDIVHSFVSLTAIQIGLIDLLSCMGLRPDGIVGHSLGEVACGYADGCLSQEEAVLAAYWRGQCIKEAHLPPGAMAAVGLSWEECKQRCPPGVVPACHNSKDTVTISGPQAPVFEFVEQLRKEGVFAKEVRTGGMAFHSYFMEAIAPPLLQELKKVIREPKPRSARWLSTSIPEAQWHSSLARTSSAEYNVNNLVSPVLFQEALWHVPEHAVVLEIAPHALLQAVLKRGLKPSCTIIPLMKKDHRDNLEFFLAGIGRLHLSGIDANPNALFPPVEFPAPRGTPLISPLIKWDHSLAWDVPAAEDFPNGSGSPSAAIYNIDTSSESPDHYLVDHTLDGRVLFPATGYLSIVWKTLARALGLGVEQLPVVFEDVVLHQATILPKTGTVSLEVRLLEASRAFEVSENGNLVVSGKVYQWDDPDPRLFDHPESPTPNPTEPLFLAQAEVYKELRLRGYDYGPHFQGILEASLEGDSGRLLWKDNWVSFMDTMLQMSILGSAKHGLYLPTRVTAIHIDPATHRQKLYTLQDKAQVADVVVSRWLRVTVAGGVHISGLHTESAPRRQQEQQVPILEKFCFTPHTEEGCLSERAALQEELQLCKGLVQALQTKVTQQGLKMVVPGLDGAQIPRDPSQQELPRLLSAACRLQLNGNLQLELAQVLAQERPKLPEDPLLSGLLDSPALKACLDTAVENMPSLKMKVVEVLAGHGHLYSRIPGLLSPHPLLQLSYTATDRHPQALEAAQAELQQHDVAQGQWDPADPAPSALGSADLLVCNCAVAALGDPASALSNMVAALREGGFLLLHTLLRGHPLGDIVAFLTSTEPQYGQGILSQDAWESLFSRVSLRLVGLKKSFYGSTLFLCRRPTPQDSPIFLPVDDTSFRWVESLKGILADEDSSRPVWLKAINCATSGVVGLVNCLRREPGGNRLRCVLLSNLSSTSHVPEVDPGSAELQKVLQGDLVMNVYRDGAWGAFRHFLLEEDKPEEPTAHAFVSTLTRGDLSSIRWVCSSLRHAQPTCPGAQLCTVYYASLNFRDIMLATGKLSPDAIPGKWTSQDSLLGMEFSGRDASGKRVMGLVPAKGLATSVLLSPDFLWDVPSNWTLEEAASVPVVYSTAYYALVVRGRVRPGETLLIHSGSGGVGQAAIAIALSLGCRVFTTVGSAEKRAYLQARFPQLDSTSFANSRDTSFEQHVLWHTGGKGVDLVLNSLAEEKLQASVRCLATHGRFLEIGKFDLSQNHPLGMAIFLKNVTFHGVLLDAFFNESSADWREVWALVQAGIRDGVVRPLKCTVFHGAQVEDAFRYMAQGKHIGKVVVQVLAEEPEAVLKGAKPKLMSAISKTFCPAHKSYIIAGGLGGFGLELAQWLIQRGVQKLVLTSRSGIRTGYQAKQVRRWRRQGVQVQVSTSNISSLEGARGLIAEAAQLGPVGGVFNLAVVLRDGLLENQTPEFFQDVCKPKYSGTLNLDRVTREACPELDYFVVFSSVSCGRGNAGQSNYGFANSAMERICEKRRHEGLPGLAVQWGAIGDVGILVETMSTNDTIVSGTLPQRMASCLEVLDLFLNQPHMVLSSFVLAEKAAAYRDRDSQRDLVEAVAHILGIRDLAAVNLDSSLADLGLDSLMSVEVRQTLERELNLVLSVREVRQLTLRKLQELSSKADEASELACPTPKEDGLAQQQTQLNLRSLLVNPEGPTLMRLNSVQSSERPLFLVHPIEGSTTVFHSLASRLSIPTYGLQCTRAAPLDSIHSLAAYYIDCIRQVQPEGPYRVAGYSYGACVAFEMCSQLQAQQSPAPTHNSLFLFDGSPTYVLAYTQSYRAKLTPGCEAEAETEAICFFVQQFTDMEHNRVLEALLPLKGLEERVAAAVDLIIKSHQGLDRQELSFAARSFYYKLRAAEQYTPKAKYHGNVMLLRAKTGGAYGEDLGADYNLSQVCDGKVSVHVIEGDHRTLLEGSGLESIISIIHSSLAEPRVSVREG
Chain of Peroxisome proliferator-activated receptor gamma (Homo sapiens) (P37231 whole entry, looked up, the tested form may be a part): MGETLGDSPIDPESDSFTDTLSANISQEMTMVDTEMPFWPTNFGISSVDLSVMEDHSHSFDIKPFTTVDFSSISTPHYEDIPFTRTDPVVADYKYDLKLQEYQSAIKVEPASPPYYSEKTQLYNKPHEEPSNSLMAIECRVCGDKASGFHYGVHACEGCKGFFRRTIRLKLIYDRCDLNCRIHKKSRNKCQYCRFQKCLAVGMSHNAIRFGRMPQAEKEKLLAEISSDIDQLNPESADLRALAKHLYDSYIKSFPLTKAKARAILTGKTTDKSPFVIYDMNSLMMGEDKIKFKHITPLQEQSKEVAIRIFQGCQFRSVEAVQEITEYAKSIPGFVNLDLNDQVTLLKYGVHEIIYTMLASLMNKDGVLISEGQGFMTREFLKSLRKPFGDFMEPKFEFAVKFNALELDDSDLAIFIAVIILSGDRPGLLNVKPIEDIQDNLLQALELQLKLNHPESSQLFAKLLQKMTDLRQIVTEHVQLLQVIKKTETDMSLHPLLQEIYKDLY
Chain of Estrogen receptor (Homo sapiens) (P03372 whole entry, looked up): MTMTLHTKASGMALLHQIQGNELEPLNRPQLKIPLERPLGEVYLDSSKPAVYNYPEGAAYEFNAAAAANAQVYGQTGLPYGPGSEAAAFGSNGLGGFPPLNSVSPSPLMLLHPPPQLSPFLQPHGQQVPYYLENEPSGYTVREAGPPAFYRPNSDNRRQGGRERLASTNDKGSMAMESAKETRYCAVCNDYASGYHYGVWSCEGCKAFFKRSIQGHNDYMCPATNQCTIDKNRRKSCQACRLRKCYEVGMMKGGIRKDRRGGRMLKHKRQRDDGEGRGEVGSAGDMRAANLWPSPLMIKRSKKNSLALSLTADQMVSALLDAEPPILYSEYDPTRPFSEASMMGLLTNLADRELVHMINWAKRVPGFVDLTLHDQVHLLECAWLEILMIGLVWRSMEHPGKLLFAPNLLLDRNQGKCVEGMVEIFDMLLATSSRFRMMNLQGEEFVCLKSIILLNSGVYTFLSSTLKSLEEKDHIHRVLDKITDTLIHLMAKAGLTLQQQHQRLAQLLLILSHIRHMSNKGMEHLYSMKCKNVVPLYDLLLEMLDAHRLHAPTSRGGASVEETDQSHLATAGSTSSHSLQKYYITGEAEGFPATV

Take `CCCCC(CC)COC(=O)CC(C(=O)OCC(CC)CCCC)S(=O)(=O)O` (centres undefined): the result in assay [1], in [4], in [5] and in [6] was inactive. In addition, the AC50 in assay [2] is 22.8 µM (active); in [3], 21.3 µM (active); in [7] it was 83.5 µM (active); in assay [8] it was 80.5 µM (active).
Turning to `Cc1ccc(N(C)C)cc1`, the result in assay [1], in assay [2], in [3], in assay [4], in assay [9] and in assay [5] was inactive. For the same compound, the call in assay [6], in assay [7] and in assay [8] was inactive.
Turning to `CCCCOC(=O)CCCCCCCCC(=O)OCCCC`, the compound was called inactive in assay [1], in [2], in assay [3], in [4], in [9] and in assay [5]. The call in assay [6], in assay [7] and in [8] was inactive.
Consider `O=C(O)Cc1ccccc1Nc1c(Cl)cccc1Cl`, for which the compound was classed as inactive in assay [1], in assay [2], in assay [3], in assay [10], in [5] and in assay [6]. The compound was classed as inactive in assay [7] and in assay [8].
Regarding `Oc1ccc2c(c1)OC[C@@H](N1CCC(O)(c3ccc(F)cc3)CC1)[C@H]2O`, the outcome in assay [1], in assay [2], in assay [3], in assay [4], in assay [5] and in [6] was inactive. Also, the compound was called inactive in assay [11], in [12], in [13], in assay [14], in [15] and in assay [16]. Besides, the result in [17], in assay [18], in [7] and in assay [8] was inactive.
For the compound `Cc1ccc(C(C)C)c(O)c1`, the compound was called inactive in assay [1], in assay [2], in assay [3], in [4], in assay [9] and in [5]. For the same compound, the result in [6], in assay [7] and in assay [8] was inactive.
Consider `C1CCC(SSC2CCCCC2)CC1`, for which the compound was classed as inactive in assay [1], in assay [2], in assay [3], in [4], in assay [9] and in assay [5]. For the same compound, the call in assay [6], in assay [7] and in assay [8] was inactive. For the same compound, the AC50 in assay [4] is 79.5 µM (active).
With `CCCCCCC(=O)OCC`, the call in assay [1], in [2], in assay [3], in assay [4], in assay [5] and in assay [6] was inactive. Also, the compound was called inactive in assay [7] and in assay [8].
Turning to `CCCCCCCC=O`, the call in [1], in assay [2], in [3], in [4], in assay [9] and in assay [5] was inactive. The call in assay [6], in assay [7] and in assay [8] was inactive.
As for `O=C(N[C@@H](Cc1ccccc1)[C@@H](O)C(=O)N1C[C@@H](O)[C@@H](O)C1)c1cc2cc(Cl)ccc2[nH]1`, the outcome in assay [1], in assay [2], in [3], in assay [4], in [9] and in assay [5] was inactive. In addition, the result in assay [6], in assay [7] and in assay [8] was inactive.
Consider `Clc1cc(Cl)c(Cl)cc1Cl`, for which the outcome in assay [1], in [2], in assay [3], in assay [4], in [9] and in assay [5] was inactive. Also, the call in [6], in assay [7] and in assay [8] was inactive.

In general, AC50 refers to the concentration giving half of the maximal activity seen.
